Source: PubChem BioAssay AID743279 (National Center for Advancing Translational Sciences (NCATS), 2014)
Among all 360,000 compounds or so, about 17,000 (4.7%) were called active. Another 5% or so got no clear call; they are omitted. The sample holds actives, similar compounds and a random draw of the others, so the mix is not that of the screen. A number with no mark means an inactive call. Cut-off read from the data, not from the text of the source: active = activity change below about -50%; inconclusive = mostly about -30% to -49%; inactive = weaker than that.

Test: qHTS for Inhibitors of Inflammasome Signaling: IL-1-beta AlphaLISA Primary Screen
Details: THP-1 LPS/ATP IL-1B secretion, 16 h; at 57.5 µM, stronger effect = lower value
Procedure, shortened: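 THP-1 cells pretreated 1 hr with compounds (up to 57.5 uM final), then stimulated with LPS (250 ng/mL final) plus ATP (1.25 mM final); secreted IL-1B measured by AlphaLISA after 16 hr, decreased signal indicating inhibition.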
% is set by controls: 0 for no effect and ±100 for the full control effect.

Structure (SMILES) | activity change
COc1ccccc1-c1n[nH]nc1C1=CC(=O)CC(C)(C)C1 | -12.1%
Cc1cc2nc(-c3ccc(Cl)cc3)c(Cc3cccc(F)c3)n2c(C)c1Br | 0%
COc1ccc(C(=O)CCC(=O)Nc2ccc(Cl)cc2)cc1 | 4.81%
CC1=NNC(=O)C1CCC(=O)N/N=C(\C)c1ccc(Cl)cc1 (stereo not drawn) | 6.73%
CC=CCn1c(SCCCc2ccccc2)nc2c1c(=O)[nH]c(=O)n2C | 34.7%
CN1CCN(C2Cc3ccc(Cl)cc3Sc3ccc(F)cc32)CC1 (stereo not drawn) | -63.5% (active)
CCCNC(=O)C1(C)CCN1C(=O)C1(c2ccccc2)CC1 (stereo not drawn) | 0%
Cc1ccc(NC(=O)c2cc([N+](=O)[O-])ccc2Cl)c(O)c1 | -76% (active)
CCNC(=O)C1(C)CCN(Cc2ccc(C(=O)OCC)o2)C1 (stereo not drawn) | 0%
CC(C)(O)C1=C[N+](=O)CC=C1 | 16.1%
COc1ccc2c(c1)CCC/C2=N\OC(=O)c1ccccc1F | -13.5%
C[C@H](NC(=O)[C@@H]1CCCN1C(=O)[C@@H]1CCCN1C(=O)c1ccccc1)c1ccccc1 | 9.38%
COc1ccc(CNC(=O)Cc2ccc(-c3ccccc3)cc2)cc1OC | 0.934%
CCOC(=O)CNc1nc(Cl)nc(Nc2ccc(OC)cc2OC)n1 | -6.02%
CC1(C)OC(=O)C2=C(C[C@@H](C3CC3)O[C@H]2CCc2cccc(Cl)c2)O1 | 24.6%
COc1ccc(NC(=O)CSc2ncnc3[nH]ncc23)cc1 | -51% (active)
CCN(CC)P(=O)(Nc1ccc(SC(F)F)cc1)c1ccc(N(C)C)cc1NC(=O)c1ccco1 (stereo not drawn) | -50.2% (active)
CN(C)c1ccc(S(=O)(=O)NCC(=O)NCC2CCCCC2)cc1[N+](=O)[O-] | 8.52%
COc1ccc(-n2cnc3cc(NCc4ccco4)ccc32)cc1 | -17.9%
Cc1cc(C(=O)NC2CCCc3c2cnn3-c2cccc(C)c2C)c(C)o1 (stereo not drawn) | -7.02%
CN(CCc1ccccc1)C(=O)c1cccc(NC(=O)Cc2cccc(NC(=O)C3CCCN(C(=O)CCc4ccccc4)C3)c2)c1 (stereo not drawn) | -21.4%

Structure (SMILES) | activity change
COc1ccc(Cn2c(=S)[nH]c3cc(C(=O)N4CCCCC4)ccc3c2=O)cc1 | 11.3%
Cc1cccc(N(C(=O)c2sc(C)nc2C)C(C(=O)NCC2CCCO2)c2ccccc2)c1 (stereo not drawn) | 17.8%
CCOc1ccc(C(=O)Nc2cccc(-c3ccc4nncn4n3)c2)cc1 | 0%
Cc1cc(=O)oc2cc(NC(=O)C3CC(=O)N(Cc4ccccc4)C3)ccc12 (stereo not drawn) | 0%
COC(=O)COc1cccc2c(=O)n(CC(=O)NCc3ccccc3)ccc12 | -57.4% (active)
COc1ccc(CNC(=O)c2ccc(-c3cccnc3)c3ccoc23)cc1OC | -14.6%
CC1CCCCC1NC(=O)CO/N=C/c1ccc(OC(F)F)cc1 (stereo not drawn) | -0.145%
COc1ccc(S(=O)(=O)NC(=O)C2(C)CCN2C(=O)COc2ccc(Cl)cc2)cc1 (stereo not drawn) | 21%
O=C(Nc1cccc2c1CCCC2)C1CCN(C(=O)NC2CCCCC2)CC1 | 15.3%
C#CCOCCOCCOCCNc1nc(N2CCN(C(=O)[C@H](CCC(=O)O)n3cc(CN)nn3)CC2)nc(N2CCN(C(=O)[C@H](CCC(=O)O)n3cc(CN)nn3)CC2)n1 | 25.6%
CCn1c(=N)n(CC(=O)c2cccc(OC)c2)c2ccccc21 | -63% (active)
O=C(NCC(=O)N1CCN(c2ccccc2F)CC1)c1cccs1 | 16.6%
Cc1ccccc1S(=O)(=O)NC(=O)C1(C)CCN1C(=O)C1(c2ccccc2)CCCC1 (stereo not drawn) | 31.4%
O=C(Nc1ccc(Cl)cc1)Nc1ccc(C(=O)N2CCOCC2)cc1 | -29.9%
CC1CN(C(=O)CCC(=O)NC2CCN(Cc3ccccc3)CC2)c2ccccc2O1 (stereo not drawn) | -3.91%
CC(=O)Nc1cnc(-c2ccc(O)cc2C)cn1 | -15.7%
C[C@H](CO)N1C[C@H](C)[C@@H](CN(C)Cc2ccc3c(c2)OCO3)OCc2cnnn2CCCC1=O | 19.4%
CCOC(=O)c1nnn(-c2nc(OC)nc(N(C)C)n2)c1-c1ccccc1 | 44.9%
CC(=O)c1ccc(OCC(=O)N(C)C2CCS(=O)(=O)C2)cc1 (stereo not drawn) | -0.496%
CC(Nc1ccc([N+](=O)[O-])cc1[N+](=O)[O-])c1ccccc1 (stereo not drawn) | 5.52%
Cc1nn(CCOc2ccccc2)c(=O)n1-c1ccccc1F | -5.73%

Structure (SMILES) | activity change
CCOC(=O)c1ccc2c(c1)nc(C)n2CC | -16.9%
O=C(O)c1ccccc1Cc1ccc(F)c2ccccc12 | 47.2%
CCn1ccnc1CN1CCCC(C(=O)c2ccc3c4c(cccc24)CC3)C1 (stereo not drawn) | -69.4% (active)
CC1(C(=O)NS(=O)(=O)c2ccccc2Cl)CCN1C(=O)c1cccc(F)c1 (stereo not drawn) | 22.3%
COc1ccc(S(=O)(=O)N2CCN(C)CC2)c(C)c1 | -5.01%
CCN1CCN(C(=O)CN(C)S(=O)(=O)c2ccc3ccccc3c2)CC1 | 20.4%
CC1CC(C)CN(c2ccc(S(=O)(=O)N3CCOCC3)cc2)C1 (stereo not drawn) | -9.62%
O=C1NC[C@H](CCCCN2CCN(CCc3ccccc3)C(=O)C2=O)N(CC2CCCCC2)C1=O | -14.3%
Cc1csc(NC(=O)C2CCN(S(=O)(=O)c3ccccc3)CC2)n1 | -7.33%
COc1ccc(CC(N)c2csc(NC(=O)Nc3ccc(C(C)C)cc3)n2)cc1 (stereo not drawn) | -108% (active)
COc1cc(/C=C/C2=CC(C)(C)NC(=S)N2)cc(OC)c1OC | -71.3% (active)
Cc1cccc(NC(=S)N2CCC(C(=O)c3ccc(F)cc3)CC2)c1 | -26.4%
CC(NC(=O)COC(=O)c1ccc2ccccc2n1)c1ccccc1 (stereo not drawn) | 2.13%
CCCCN(Cc1ccccc1)C(=O)C1CCN(Cc2sccc2C)CC1 | -20.5%
CC(C)(C)c1ccc(/C=C/C(=O)NCCCn2ccnc2)cc1 | -13.5%
COc1ccc(Oc2cn[nH]c2-c2ccc(OC)cc2O)cc1 | -82.8% (active)
CC(C)(C)OC(=O)NCCCCCNC(=O)c1[nH]cnc1C(=O)Nc1nccs1 | -8.09%
C[C@]12CCC(=O)C=C1C=CC1C2CC[C@@]2(C)C1CC[C@@]21CCC(=O)O1 (stereo partly drawn) | -21.4%
O=C(Nc1cccc(O)c1)c1ccc(C(=O)c2ccccc2)o1 | -53.4% (active)
COCCCNC(=O)CN1C(=O)CSc2ccc(S(=O)(=O)N3CCOCC3)cc21 | -5.17%
CC(C)=C1SC(N2CCN(c3cccc(C)c3)CC2)=NC1=O | -56.9% (active)
